Screening results from PubChem.
HTR5A ag ctr = HTR5A agonists in luminescence cell assay, primary screen, counter-screen for OPRM1-OPRD1 heterodimer agonist project, full-deck HTS | AID 504692, 2011 | 0.61% of 340,000 active | cell-based | activation, % at 9.3 µM | 5-hydroxytryptamine receptor 5A (Homo sapiens), P47898; in the data active = activation mostly above about 9.5%, no sharp cut-off; inactive = mostly below about 7.6%
Target sequence (P47898 whole entry, looked up): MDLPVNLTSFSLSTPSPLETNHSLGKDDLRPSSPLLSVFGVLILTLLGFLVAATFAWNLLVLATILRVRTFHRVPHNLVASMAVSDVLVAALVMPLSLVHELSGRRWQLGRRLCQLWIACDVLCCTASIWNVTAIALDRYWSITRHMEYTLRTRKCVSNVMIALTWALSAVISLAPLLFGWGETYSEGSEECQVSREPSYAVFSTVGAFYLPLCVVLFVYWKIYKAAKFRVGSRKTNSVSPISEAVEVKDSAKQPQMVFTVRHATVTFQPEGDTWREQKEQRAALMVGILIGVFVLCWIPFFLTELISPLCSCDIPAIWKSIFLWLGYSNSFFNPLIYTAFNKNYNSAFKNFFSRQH
HTR5A inv ctr = HTR5A inverse agonists in luminescence cell assay, primary screen, counter-screen for OPRM1-OPRD1 heterodimer inverse agonist project, full-deck HTS; 5-hydroxytryptamine receptor 5A (Homo sapiens), P47898; 0.083% of 340,000 active; HTR5A cell line, inverse agonism; inhibition, % at 9.3 µM; in the data active = inhibition mostly above about 23%, no sharp cut-off; inactive = mostly below about 18%
OPRM1-OPRD1 ag = agonists of OPRM1-OPRD1 heterodimerization, primary screen, cell-based, luminescence; cells; 0.3% of 340,000 active; AID 504326, 2011; activation, % at 9.3 µM; in the data active = activation above about 18%
OPRM1-OPRD1 inv = inverse agonists of MOR-DOR heterodimerization, primary screen, cell-based, luminescence; 0.21% of 340,000 active; cell-based MOR-DOR heterodimer luminescence, inverse agonism; AID 504357, 2011; Mu-type opioid receptor (Homo sapiens) + Delta-type opioid receptor (Homo sapiens), …; inhibition, % at 9.3 µM; in the data active = inhibition above about 22%, passing the limit was not always enough
Of the large screens only hits and unclear results are named; the others gave an inactive call. Only some compounds are listed: those with a hit (about 1.1% of all), similar ones and a draw of the others.

CCCCC(=O)Nc1nnn(CCC)n1	none
Cc1c(/C=N/n2cnnc2)c2ccccc2n1CCOc1ccc(Cl)cc1	none
COc1cccc(CNC(=O)C2CCN(c3nnc(N4CCCC4=O)s3)CC2)c1	HTR5A ag ctr 13
COc1ccc(NC(=O)CC2C(=O)N(c3ccc(F)cc3)C(=S)N2NC(=O)c2ccc(Cl)cc2)cc1 (configuration not stated)	HTR5A ag ctr 12
CC(C)N(C(=O)COC(=O)c1ccccc1C(=O)c1ccc(Cl)c([N+](=O)[O-])c1)C(C)C	none
Cc1cccc(Cl)c1NC(=S)NN	HTR5A ag ctr 13.2
CCN(CC)CCN(C(=O)/C=C/c1cccs1)c1nc2ccc(C)cc2s1	HTR5A ag ctr 13.4
Cc1cc(C)cc(OCC(=O)OC/C(O)=C(\C#N)c2nc3ccccc3[nH]2)c1	HTR5A ag ctr 23, OPRM1-OPRD1 ag 40
C#CC(=O)N(c1ccc(OC)cc1OC)C(C(=O)NC1CCCC1)c1cccs1 (configuration not stated)	HTR5A ag ctr 43, OPRM1-OPRD1 ag 52
O=C(NCCc1cnc[nH]1)c1ccc(-c2ccccc2)cc1	none
COc1c(C(=O)NC(=S)Nc2nnn(C)n2)cc2ccccc2c1Br	none
O=C(NCc1cccs1)C1CCN(S(=O)(=O)c2cccc3cccnc23)CC1	HTR5A ag ctr 14
C/C(=N/Nc1ccc([N+](=O)[O-])cc1)c1c[nH]c2ccccc12	HTR5A inv ctr 30
COc1ccc(OC)c(NC(=O)Nc2ccc3c(c2)OCO3)c1	none
CCC1Nc2ncnc(N3CCN(c4ccccn4)CC3)c2N(Cc2ccc(Br)cc2)C1=O (configuration not stated)	HTR5A inv ctr 80, OPRM1-OPRD1 inv 86
CCOC(=O)c1c(-c2ccc(F)cc2)csc1NC(=O)CCN1CCOCC1	none
Cn1ncc2c(O/N=C(\N)c3ccc(C(C)(C)C)cc3)ncnc21	HTR5A ag ctr 68, OPRM1-OPRD1 ag 182
O=C(Nc1cccc(C(F)(F)F)c1)Nc1ccc2[nH]c(=O)[nH]c2c1	HTR5A ag ctr 13
Cc1ccc(S(=O)(=O)OCCC2=CC(=O)CCN2Cc2ccccc2)cc1	none
CC(=O)NC12CC3CC(C1)CC(C(=O)N1CCN(S(=O)(=O)c4ccc(Cl)s4)CC1)(C3)C2	HTR5A ag ctr 11
CCOC(=O)C1CCN(CC(O)COCc2ccc(Cl)cc2)CC1 (configuration not stated)	HTR5A ag ctr 12
COC(=O)[C@]1(Cc2ccccc2)N[C@H](CN(C)S(=O)(=O)c2ccc(C(C)(C)C)cc2)[C@@H]2C(=O)N(Cc3ccccc3)C(=O)[C@@H]21	none
CC1CCN(C(=O)COC(=O)c2cc([N+](=O)[O-])ccc2N2CCOCC2)CC1	HTR5A ag ctr 12
CC1CCCC(C)N1NC(=O)Cc1ccccc1 (configuration not stated)	HTR5A ag ctr 9.7
CCCCOc1ccc(-c2c(C(=O)Nc3ccccc3)c(C)[nH]c(=S)c2C#N)cc1	HTR5A ag ctr 13.9
CC(NCC(O)COc1ccccc1)C1COc2ccccc2O1 (configuration not stated)	HTR5A ag ctr 11.6
COc1ccccc1NS(=O)(=O)c1ccc(C)c(C(=O)NC2CCN(Cc3ccccc3)CC2)c1	none
CCc1nnc(NS(=O)(=O)c2ccc(Nc3ccc([N+](=O)[O-])c4nonc34)cc2)s1	HTR5A inv ctr 30.9, OPRM1-OPRD1 inv 36.1
CN(C)c1ccc(CNc2ncnc3sccc23)cc1	none
COc1ccc(Cn2c(=S)[nH]c3cc(C(=O)NCc4cccnc4)ccc3c2=O)cc1	HTR5A ag ctr 13.3
NS(=O)(=O)c1ccc(NC(=O)CSc2nnc3n2CCCCC3)cc1	none
O=C(Cn1ncc2c1-c1ccccc1OC2)Nc1cccc(Cl)c1	none
CCN(c1ccccc1)S(=O)(=O)c1ccc2c(c1)CCCN2C(C)=O	HTR5A ag ctr 11
CSCCC(NC(=O)c1ccccc1)C(=O)NNC(=O)c1csc(N2CCOCC2)n1 (configuration not stated)	none
Cn1c(-c2ccc(-c3ccccc3)cc2)c[nH]c1=S	HTR5A inv ctr 46, OPRM1-OPRD1 inv 41
CCN(CC)c1c([N+](=O)[O-])c(=O)n(C)c2ccccc12	none
O=C(NCCc1ccccn1)c1ccc(OC2CCN(CCc3ccccc3)CC2)cc1	none
CSc1ncccc1C(=O)OCC(=O)NCc1ccccc1	HTR5A ag ctr 12.9
CC1Nc2ncnc(N3CCOCC3)c2N(Cc2ccccc2)C1=O (configuration not stated)	none
CC(OC(=O)c1c[nH]c2ccccc12)C(=O)N1CCCC1 (configuration not stated)	none
Cc1ccc(S(=O)(=O)N2CCN(C(=O)COC(=O)/C=C/c3cccc([N+](=O)[O-])c3)CC2)c(C)c1	none
COc1ccccc1OCC(=O)/C=C1/N(C)c2ccccc2C1(C)C	none
Cc1ccc(C(=O)NCCNC(=O)Cc2ccccc2)cn1	none
O=C(O)CCc1ccc(-c2ccccc2)n1Cc1ccco1	HTR5A ag ctr 9.7
CC(C)(C)OC(=O)C[C@H]1C/C=C\C[C@H](CC(=O)NCCO)C(=O)N[C@@H](Cc2ccccc2)COC1=O	none
O=C(O)C1C2CCC(C2)C1C(=O)NCCc1ccccc1 (configuration not stated)	HTR5A ag ctr 9.4
COc1cc(C(C)=O)ccc1OCC(=O)NCC(c1ccc(F)cc1)N1CCOCC1 (configuration not stated)	none
NC(=O)c1nnsc1-c1ccco1	none
CC1CCCC=CC2CC(OC(=O)CN(C)C)CC2C(O)C=CC(=O)O1 (configuration not stated)	none
COC(=O)[C@@H]1Cc2c([nH]c3ccccc23)C(C)(C)N1C(=O)CCl	HTR5A ag ctr 41, OPRM1-OPRD1 ag 37
Cc1ccc(S(=O)(=O)Nc2ccccc2-c2ccccc2NS(=O)(=O)c2ccc(C)cc2)cc1	none
Cc1ccc(C(=O)O/N=C2\CCCc3ccccc32)cc1	none
Cc1ccc(S(=O)(=O)N2CCOCC2)cc1NC(=O)COc1ccccc1Cc1ccccc1	none
CCOc1ccc2oc(C(=O)Nc3ccc4c(c3)OCO4)c(C)c2c1	none
CCN1CCN(CCC(=O)Nc2cc(OC)cc(OC)c2)CC1	HTR5A ag ctr 9.2
CC(C)(C)c1nnc(NC(=O)CCS(=O)(=O)c2ccccc2)s1	none
CC(C)N1C(=O)C(O)(C2COC(C)(C)CC2=O)c2ccccc21 (configuration not stated)	none
CCOc1ccc(CCNC(=O)c2ccc(C)c(S(=O)(=O)N3CCOCC3)c2)cc1OCC	none
